In PubChem BioAssay:
Activity calls are given as the source filed them. Unless noted, how the calls were made is not given here.

How the values were obtained:
[1] = HepG2 liver cancer cell viability effects, profiling panel, resazurin fluorescence, 24 h, PK04 Diversity Set (AID 1172); conditions: higher = more signal
[2] = basal S. cerevisiae growth modulation, no modifier, primary screen, OD600, strain BY4716, 24 h, basal condition (AID 1173); conditions: OD600, 24 h, higher = more signal, called active from +8 up or from −8 down
[3] = MM1S myeloma cell viability, profiling panel, resazurin fluorescence, basal, 24 h, PK04 Diversity Set (AID 1174); conditions: higher = more signal, called active from +8 up or from −8 down;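 further: MM1S multiple myeloma cell line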
[4] = target: Dihydroorotate dehydrogenase (quinone), mitochondrial (Plasmodium falciparum (isolate 3D7)) (UniProt Q08210); test: PfDHODH enzyme inhibitors, primary screen, biochemical, C-terminal His tag, absorbance 600 nm (AID 1175); conditions: DCIP absorbance 600 nm, higher = more signal, called active from +8 up or from −8 down;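 further: recombinant parasite enzyme with a five histidine tag at its C terminus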
[5] = P. aeruginosa biofilm formation inhibitors, primary screen, strain PAO1, LB-PBS medium, absorbance 600 nm (AID 1176); conditions: P. aeruginosa PAO1 growth/biofilm, A600, 12 h; higher = more signal
[6] = S. cerevisiae RM11-1a growth modifiers, primary screen, strain RM11-1a, OD600, basal, 24 h (AID 1177); conditions: OD600, 24 h, higher = more signal, called active from +8 up or from −8 down;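 further: cultures grown under basal conditions with no added stressor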
[7] = E. coli acrAB mutant growth effects, primary screen, E. coli filamentation inducers, strain DRC39, OD650, 24 h (AID 1178); conditions: higher = more signal, called active from +8 up or from −8 down;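 further: growth measured as culture turbidity by optical density at 650 nm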
[8] = E. coli acrAB mutant growth effects, primary screen, E. coli filamentation inducers, strain DRC39, OD650, 48 h (AID 1179);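 further: screen aims at cell division blockers that make cells filament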; conditions: E. coli DRC39 delta-acrAB growth, higher = more signal, called active from +8 up or from −8 down
[9] = RPMI8226 myeloma cell viability, profiling panel, resazurin fluorescence, basal, 24 h, PK04 Diversity Set (AID 1180); conditions: higher = more signal;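 further: RPMI8826 multiple myeloma cell line at 5000 cells per well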
[10] = target: E3 ubiquitin-protein ligase XIAP (Homo sapiens) (UniProt P98170); test: XIAP binders, primary screen, biophysical, small-molecule microarray, fluorescence 635 nm (AID 1181); conditions: small-molecule microarray binding, higher = more signal;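 further: score merges 667 nm emission and signal to noise over triplicate slides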
[11] = system: XIP peptide (Xip251-270) binding; test: small-molecule binders of XIP peptide, primary screen, biochemical, small-molecule microarray, fluorescence 635/667 nm, 0.1 µg/mL protein (AID 1182); conditions: fluorescent protein binding, 635 nm, higher = more signal, called active from +8 up or from −8 down
[12] = system: XIP peptide (Xip251-270); test: small-molecule binders of XIP peptide, primary screen, biochemical, small-molecule microarray, fluorescence 635/667 nm, 0.5 µg/mL protein (AID 1183); conditions: small-molecule microarray binding, fluorescence 635 nm; higher = more signal
[13] = Plasmodium falciparum growth inhibition, primary screen, strain 3D7, DAPI fluorescence, 100 nL (AID 1184);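 further: parasites grown inside human red blood cells in medium with human serum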; conditions: P. falciparum 3D7 growth, 3 d, higher = more signal
[14] = target: Homeobox protein Hox-A13 (Mus musculus) (UniProt Q62424); test: inhibitors of HoxA13-DNA binding, primary screen, biochemical, fluorescence polarization, labeled oligonucleotide (AID 1185); conditions: 15 min, higher = more signal, called active from +8 up or from −8 down
[15] = inhibitors of hydroxyurea-induced Chk1 phosphorylation, primary screen, imaging, HeLa, phospho-Chk1 antibody, percent positive cells (AID 1186); conditions: hydroxyurea-induced phospho-Chk1 immunofluorescence imaging, higher = more signal
[16] = inhibitors of hydroxyurea-induced Chk1 phosphorylation, primary screen, imaging, HeLa, phospho-Chk1 nuclear intensity (AID 1187); conditions: hydroxyurea-induced phospho-Chk1 immunofluorescence imaging, higher = more signal

Dihydroorotate dehydrogenase (quinone), mitochondrial (Plasmodium falciparum (isolate 3D7)), sequence (Q08210 whole entry, looked up): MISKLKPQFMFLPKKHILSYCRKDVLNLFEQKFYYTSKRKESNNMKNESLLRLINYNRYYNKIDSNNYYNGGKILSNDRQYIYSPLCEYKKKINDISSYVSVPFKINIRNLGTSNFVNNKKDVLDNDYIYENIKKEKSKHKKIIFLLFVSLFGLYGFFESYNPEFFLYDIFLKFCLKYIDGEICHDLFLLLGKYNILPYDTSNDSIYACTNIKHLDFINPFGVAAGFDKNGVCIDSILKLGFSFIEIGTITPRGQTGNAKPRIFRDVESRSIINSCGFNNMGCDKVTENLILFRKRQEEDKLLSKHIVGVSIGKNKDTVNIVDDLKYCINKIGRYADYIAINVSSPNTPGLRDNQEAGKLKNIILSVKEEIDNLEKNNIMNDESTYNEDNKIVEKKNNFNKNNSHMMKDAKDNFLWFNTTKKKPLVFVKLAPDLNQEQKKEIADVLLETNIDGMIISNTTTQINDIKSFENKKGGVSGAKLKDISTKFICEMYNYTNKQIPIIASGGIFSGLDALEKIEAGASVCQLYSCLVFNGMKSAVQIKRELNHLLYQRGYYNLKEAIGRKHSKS
E3 ubiquitin-protein ligase XIAP (Homo sapiens), sequence (P98170 whole entry, looked up): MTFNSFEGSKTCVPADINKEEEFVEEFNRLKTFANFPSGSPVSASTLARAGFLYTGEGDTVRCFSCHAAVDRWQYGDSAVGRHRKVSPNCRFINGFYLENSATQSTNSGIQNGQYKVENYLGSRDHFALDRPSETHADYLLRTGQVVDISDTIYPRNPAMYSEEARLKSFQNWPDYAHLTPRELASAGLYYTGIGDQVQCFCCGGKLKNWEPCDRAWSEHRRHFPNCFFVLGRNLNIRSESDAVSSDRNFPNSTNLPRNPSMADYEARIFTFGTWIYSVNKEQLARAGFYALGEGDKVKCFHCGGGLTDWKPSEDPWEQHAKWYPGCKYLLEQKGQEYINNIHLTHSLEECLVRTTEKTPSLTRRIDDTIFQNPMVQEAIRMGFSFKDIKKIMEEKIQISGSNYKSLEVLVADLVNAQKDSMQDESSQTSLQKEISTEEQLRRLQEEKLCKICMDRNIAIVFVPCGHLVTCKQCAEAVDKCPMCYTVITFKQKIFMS
Homeobox protein Hox-A13 (Mus musculus), sequence (Q62424 whole entry, looked up): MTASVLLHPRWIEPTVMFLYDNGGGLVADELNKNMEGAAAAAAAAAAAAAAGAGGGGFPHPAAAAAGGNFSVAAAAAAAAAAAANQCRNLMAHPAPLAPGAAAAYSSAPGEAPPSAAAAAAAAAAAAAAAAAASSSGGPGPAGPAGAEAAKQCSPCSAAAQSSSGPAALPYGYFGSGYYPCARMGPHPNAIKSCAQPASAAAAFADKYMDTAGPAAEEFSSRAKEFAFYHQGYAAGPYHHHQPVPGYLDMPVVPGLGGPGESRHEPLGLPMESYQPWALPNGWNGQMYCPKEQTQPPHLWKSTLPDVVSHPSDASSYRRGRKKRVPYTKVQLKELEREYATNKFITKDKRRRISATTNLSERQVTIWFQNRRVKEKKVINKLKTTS

| SMILES | z-score [1] | z-score [2] | z-score [3] | composite z-score [4] | z-score [5] | z-score [6] | z-score [7] | z-score [8] | z-score [9] | composite z-score [10] | composite z-score [11] | composite z-score [12] | z-score [13] | z-score [14] | z-score [15] | z-score [16] |
| --- | --- | --- | --- | --- | --- | --- | --- | --- | --- | --- | --- | --- | --- | --- | --- | --- |
| COCCOC(=O)N1C(=O)[C@@]2(c3cc(C#Cc4ccc(OC)cc4)ccc31)[C@H](C(=O)Nc1nc3ccccc3s1)[C@H]1C(=O)O[C@H](c3ccccc3)[C@H](c3ccccc3)N1[C@@H]2c1ccccc1OCCO | 1.17 | 0.86 (inactive) | 1.34 (inactive) | -0.882 (inactive) | 1.89 (inactive) | 0.972 (inactive) | 0.285 (inactive) | 0.376 (inactive) | 1.85 | -0.221 | 0.71 (inactive) | 0.594 | -1.96 | 3.56 (inactive) | -0.338 (inactive) | -0.538 (inactive) |
| O=C1O[C@@H](c2ccccc2)[C@@H](c2ccccc2)N2[C@@H](c3ccc(OCCO)cc3)[C@]3(C(=O)Nc4ccc(C#CCCO)cc43)[C@@H](C(=O)Nc3nc4ccccc4s3)[C@H]12 | 1.44 | 0.799 (inactive) | 1 (inactive) | -0.812 (inactive) | 0.89 (inactive) | 0.25 (inactive) | 0.042 (inactive) | -0.366 (inactive) | 1.51 | 0.0225 | 0.469 (inactive) | 0.487 | -1.86 | 1.8 (inactive) | -0.234 (inactive) | -0.41 (inactive) |
| COc1ccc([Si](C)(C)[C@H]2[C@H](CCO)O[C@@]3(C(=O)N(Cc4ccc(N5CCOC5=O)cc4)c4ccccc43)[C@@H]2C)cc1 | -0.667 | 2.47 (inactive) | -2.66 (inactive) | 1.02 (inactive) | 2.02 (inactive) | 5.44 (inactive) | 1.32 (inactive) | 0.714 (inactive) | -2.06 | -0.0206 | 0.782 (inactive) | 0.666 | -2.76 | -2.76 (inactive) | -0.73 (inactive) | -0.713 (inactive) |
| CCCC[C@H]1OB(O)C[C@H]2C1=C(C)C[C@H]1C(=O)C=CC(=O)[C@H]12 | -0.559 | -17.6 (active) | -1 (inactive) | -2.54 (inactive) | 0.318 (inactive) | 0.128 (inactive) | -0.449 (inactive) | -0.316 (inactive) | -0.312 | -0.188 | 0.656 (inactive) | 0.229 | -0.0202 | -6.4 (inactive) | 0.217 (inactive) | -0.0819 (inactive) |
| C=CC[C@]1(C(=O)OC)N=C(c2ccc(OCCCO)cc2)O[C@H]1c1ccccc1N=[N+]=[N-] | -0.344 | -0.352 (inactive) | -0.455 (inactive) | 0.823 (inactive) | 0.935 (inactive) | 1.6 (inactive) | 0.0005 (inactive) | -1.12 (inactive) | -0.406 | 0.509 | 1.61 (inactive) | 0.867 | -2.21 | -3.31 (inactive) | -0.179 (inactive) | 0.059 (inactive) |
| CO[C@H]1O[C@H](CO)[C@@H](OC(=O)Nc2ccc(C(F)(F)F)cc2)[C@H](OC(=O)Nc2ccccc2-c2ccccc2)[C@H]1OC(=O)Nc1ccccc1-c1ccccc1 | -5.27 | 1.39 (inactive) | -5.4 (inactive) | -0.132 (inactive) | 3.43 (inactive) | 2.8 (inactive) | -0.853 (inactive) | -1.25 (inactive) | -4.63 | 0.201 | 0.844 (inactive) | 0.701 | -1.8 | -3.72 (inactive) | 0.83 (inactive) | 0.784 (inactive) |
| COc1ccc([Si](C)(C)[C@@H]2[C@@H](CC(=O)N(CCO)Cc3ccccc3)O[C@]3(C(=O)N(Cc4ccc(N5CCC5=O)cc4)c4ccccc43)[C@H]2C)cc1 | 0.278 | 0.144 (inactive) | -0.604 (inactive) | -1.44 (inactive) | 1.2 (inactive) | 0.67 (inactive) | 0.505 (inactive) | 0.358 (inactive) | -1.66 | -0.0151 | 3.33 (inactive) | 0.443 | -0.767 | -1.08 (inactive) | 0.366 (inactive) | 0.971 (inactive) |
| C[C@H]1NC(=O)C([C@@H](C)OCc2ccccc2)NC(=O)[C@@]23C(=O)N[C@@H](Cc4ccccc4)C2[C@H](C)[C@@]2(C)O[C@H]2C3/C=C/C/C=C\CNC1=O (stereo not given in full) | -0.588 | 0.481 (inactive) | 0.178 (inactive) | 0.369 (inactive) | 0.13 (inactive) | 0.787 (inactive) | 0.979 (inactive) | 0.545 (inactive) | 0.472 | -0.381 | -0.113 (inactive) | -0.417 | -2.93 | -6.74 (inactive) | 0.314 (inactive) | 0.451 (inactive) |
| CCCCN1CC=CC23O[C@@H]4C=CCOC(=O)[C@@H]4[C@H]2C(=O)N(C(CO)C(C)C)[C@@H]3C1=O (stereo not given in full) | -0.469 | 0.303 (inactive) | -0.908 (inactive) | -0.221 (inactive) | 0.0405 (inactive) | 0.707 (inactive) | -0.781 (inactive) | -0.825 (inactive) | -0.844 | -0.22 | -0.332 (inactive) | -0.186 | -0.156 | -5.09 (inactive) | 0.216 (inactive) | 0.118 (inactive) |
| CC(C)N1CC=CC23O[C@@H]4C=CCCOC(=O)C4[C@H]2C(=O)N(CCCCCO)[C@@H]3C1=O (stereo not given in full) | 0.613 | 0.848 (inactive) | 0.988 (inactive) | -0.727 (inactive) | 0.0126 (inactive) | 0.581 (inactive) | 1.01 (inactive) | 0.798 (inactive) | 1.42 | 0.0684 | 0.192 (inactive) | -0.386 | 0.263 | -3.86 (inactive) | -0.389 (inactive) | 0.0936 (inactive) |
